Only a selection was taken, and hits are over-represented in it overall.
Pf Dd2 inh: Plasmodium falciparum Dd2 growth inhibition. P. falciparum Dd2 growth, SYBR Green, 72 h. Potency, µM (highest dose often 28.9 µM), actives largely listed as inhibitors. 120,000 tested, 4.3% active. AID 1347417; active = well fitted inhibition curve with a large enough effect; also: nearly all actives have a fitted effect of over 65% in size
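Readout: SYBR Green fluorescence, 485 nm excitation, 535 nm emission, after ~16 h lysis at 37C. Before that, Dd2-infected red cells (2.5% hematocrit) grew 72 h with compound, 29 uM top final concentration.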
A number is an active result; – = inactive; [ ] = dose if it differs, or a comment.

SMILES	Pf Dd2 inh
COc1ccc(CNC(=O)[C@H]2O[C@H](CCN3CCC(CO)CC3)CC[C@@H]2O)cc1	–
Cc1ccccc1C(=O)N1CCN(c2cc(-c3ccc(Cl)cc3)[nH]n2)CC1	–
COc1cc(C2C(C(=O)Nc3ccc(C)cc3C)=C(C)Nc3nc(SCc4ccccc4)nn32)cc(OC)c1OC (stereo not drawn)	–
CN(C)C(=O)c1n[nH]c2c1CN(C(=O)CCc1ccccc1)CC2	–
CCOC(=O)c1cc(OC(=O)c2ccc(OC)cc2)n(-c2ccccc2)n1	–
COCc1ncc(C)n1C1CCCNC1 (stereo not drawn)	–
CCN(CC)CC[C@H]1CN(C(=O)Cc2ccc(OC)cc2)CC[C@H]1CC(=O)O	–
Clc1ccc(-c2cnc([C@@H]3COCCN3CC3CC3)[nH]2)s1	–
COCCN1C(=O)c2ccccc2C(C(=O)Nc2ccc3[nH]ccc3c2)C12CCCC2 (stereo not drawn)	11.2µM
Cn1c(Cn2cccn2)nnc1C1CC(NC(=O)c2ccc(CO)o2)C1 (stereo not drawn)	–
Cc1cc(C)n2nc(CC(=O)N[C@H](c3ccccn3)C3CC(O)C3)nc2n1 (stereo partly drawn)	–
COc1cc(Cl)c(C)cc1Nc1c2c(nc3ccccc13)CCC2	8.9µM
O=C(O)C1CCc2nnc(C3CCN(C(=O)c4cccc(Cl)c4)CC3)n21 (stereo not drawn)	–
CCC(C)(C)C(=O)NCc1cc2c(nc1OC)CN(C1CCCC1)C2=O	–
O=C(NCc1nnc2ccc(-c3ccc(Cl)cc3)nn12)c1ccco1	–
O=C(c1cccc(F)c1)N1CCC(Oc2cccnc2)C1 (stereo not drawn)	–
C=CCn1cc(-c2c(-c3ccccc3)ncn2Cc2cncn2CCOC)cn1	–
COCCC1(NC(=O)c2ccccc2)CCN(Cc2cn[nH]c2-c2cccs2)CC1	8.91µM
CCNC(=O)N1CCC(Oc2ccccc2-c2nc(-c3cnccn3)no2)C1 (stereo not drawn)	–
CS(=O)(=O)Nc1cc(-c2noc([C@@H]3CCCN3C3CCOCC3)n2)ccn1	–
Cc1cc(CNC(=O)c2ccc(S(N)(=O)=O)cc2)c2[nH]c(C)c(C)c2c1	–
COc1ccc(C(=O)N2CCC3(CC2)COc2ccccc2C(=O)N3)cc1	2.2µM
COc1ccc(OC)c(S(=O)(=O)N2CCCCCCNC(=O)[C@@H]3CCC[C@@H]32)c1	–
O=C(NCc1ccc(F)cc1)C1=NOC2CN(C(=O)Nc3cccnc3)CC12 (stereo not drawn)	–
COc1ccc(-c2nc3n(n2)C(=O)CC(c2ccc(Cl)cc2)S3)cc1 (stereo not drawn)	–
SMILES	Pf Dd2 inh
CCCn1cc(CNc2cc(CC)nc3c(C)c(C)nn23)cn1	–
CN(C)S(=O)(=O)N1CCC(N2C(=O)C3(CCCCC3)C2c2ccccc2)CC1 (stereo not drawn)	–
COc1ccc(NC(=O)CCSc2nc(-c3ccco3)cc(C(F)(F)F)n2)cc1	–
CCOC(=O)C1CCN(C(=O)c2cc(-c3ccncc3)cn2Cc2ccccc2C)CC1	6.31µM
O=C(c1ccccc1)N1CCC(n2c(=O)[nH]c3ccccc32)CC1	–
COCCn1ncc(N2CCC(NC(=O)c3cc(C)ccc3C)CC2)cc1=O	–
Cc1cc(C)cc(NC(=O)C2CCN(c3cc(C(F)(F)F)nc(C)n3)CC2)c1	–
O=C(c1ccccc1F)N1CCCC(n2cc(-c3nc(C4CC4)no3)nn2)C1 (stereo not drawn)	–
CCC(=O)N1CC(c2nnc(-c3ccc(C)cc3)o2)C2(CCOCC2)C1 (stereo not drawn)	–
Cc1noc(C)c1S(=O)(=O)N1CCC(C(=O)N2CCCC2c2nc(C3CCOCC3)no2)CC1 (stereo not drawn)	–
Cc1ncccc1C(=O)N1CCCCCCNC(=O)[C@@H]2CCCC[C@@H]21	–
Cc1cc(C)c(CNC(=O)c2cc(-c3cccnc3)cc3c2OCCN3C)c(=O)[nH]1	–
CC(C)N1CC[C@H](c2nc3ccc(C#N)cc3[nH]2)C1	–
COCc1nc(-c2ccc(OC3CN(C(=O)c4cc(C)n(C)n4)C3)cc2)no1	7.94µM
Cc1sc2ccn(Cc3ccc(F)cc3)c(=O)c2c1C(=O)NC1CCCC1	–
Cc1cc(F)ccc1OC1CN(C(=O)c2ccccn2)C1	–
CC(C)NC(=O)C[C@@H]1C[C@H]2O[C@H](CNC3CCCC3)[C@@H](O)[C@H]2O1	–
CC[C@H]1CN(Cc2ccc(OC)cc2O)CC[C@H]1CC(=O)N1CCOCC1	7.9µM
CCOc1ccc(C(=O)N2CCC[C@H]2c2nc(-c3ccc(OC)cc3)no2)cc1OCC	–
CC1CCN(S(=O)(=O)c2ccc3nc(NCc4ccc(N(C)C)cc4)ccc3c2)CC1	11.2µM
Cc1nc(-c2c3n(c(=O)n(Cc4ccc(C#N)cc4)c2=O)CCCCC3)no1	–
COCCCNC(=O)CSC1=Nc2ccccc2C2=NC(CCC(=O)NCc3ccccc3OC)C(=O)N12 (stereo not drawn)	–
O=C(Nc1ccccc1F)N1CC2CCC(C1)N2Cc1ccc(-c2ccccc2)cc1	–
COc1ccc(CN2C(=O)COC[C@H]2C(=O)NCc2ccccc2F)cc1OC	–
CC(=O)N1CCC(NC[C@@H]2C=C(C)[C@H](Cc3nc4ccc(C)cc4[nH]3)C[C@H]2C(C)C)CC1	11µM
SMILES	Pf Dd2 inh
O=C(CC1=C2CCCCC2N(Cc2ccc(F)cc2)C1=O)NC1CC1 (stereo not drawn)	–
COCCN1CCCC1c1nc(C2CN(C(=O)c3ncccc3C)C2)no1 (stereo not drawn)	–
Cc1ncc(CO)c2c1Oc1nc(-c3ccccc3Cl)nc(SCc3ccccc3F)c1C2	4.47µM
COc1ccccc1-c1[nH]nc2ncc(C(=O)N3CCNC(=O)C3)nc12	–
CC(C)c1ccc(C2c3c(oc4ccc(Cl)cc4c3=O)C(=O)N2CCCN2CCOCC2)cc1 (stereo not drawn)	6.3µM
Cc1nn(CCC#N)c(C)c1[C@@H]1C=C[C@@H](NC(=O)Nc2ccccc2)C1	–
O=C(Cn1c2ncccc2c(=O)n1-c1ccccc1)Nc1ccc(Cl)cc1C(F)(F)F	–
COCC(=O)N1CCc2cc(OC)c(OC)cc2C1COc1ccc2c(C)cc(=O)oc2c1 (stereo not drawn)	–
CN(C)C[C@H]1O[C@@H](CO)[C@@H](O)[C@H]1N(C)CCc1ccccn1	–
O=C(NCC1CCS(=O)(=O)C1)N1CCc2nc(-c3ccccc3)[nH]c2C1 (stereo not drawn)	–
COc1ccccc1CCNC(=O)Cc1c(C)c2c(cc(C)c3c(C)c(C)oc32)oc1=O	–
CC(C)OCCCNC(=O)CCCn1c(SCC(=O)c2ccc(F)cc2)nc2c(sc3ccccc32)c1=O	–
O=C(c1cnco1)N1CCc2nn(CC3CC3)c(=O)n2CC1	–
CCOC(=O)N1CCc2c(sc3c2c(=O)n(Cc2ccccc2)c(=O)n3Cc2ccc(C)cc2)C1	2.5µM
CCC(=O)N1CCc2c(C(=O)N3CCN(c4cccc(OC)c4)CC3)cccc21	–
CC(=O)Nc1ccc(NC(=O)c2ccc3c(c2)N(Cc2cccc(Cl)c2)C(=O)c2ccccc2S3=O)cc1 (stereo not drawn)	11.2µM
Cn1ccc2c(-c3cc(NCCO)nc(N)n3)ccnc21	–
Cc1ccc(C(=O)N2CCC(n3cc(-c4nc(C)no4)nn3)C2)c(C)c1 (stereo not drawn)	–
CC(C)c1nnc2ccc(N3CCCC3)nn12	–

Screening results (PubChem)
